# Several values for one entry are separate records, joined by “and”; a condition that tells them apart may be missing. Identical values can stand only once. Results filed as inconclusive are left out. Entries that show only a call come without a potency. Activity calls are given as the source filed them. Unless noted, calls follow the shape of the dose curve; as a rule, active = well fitted curve in the direction sought with a large enough effect; inconclusive = small, poorly fitted or top-dose-only effect, or another doubt; inactive = no such curve, though single readings can be large; an effect the other way counts as inactive or inconclusive.
# Assays:
# [1] = Cell Viability - Hek293 (AID 427;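 active = compounds whose dose-response curve shows a full or clear partial loss of cell viability, called from curve shape rather than a numeric limit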;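 also: potency is read from the fitted curve at half-maximal effect; cells exposed to compound for 40 hours at 37 °C before reading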); settings: qHTS
# Outline: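 HEK293 cells in complete medium were exposed to compound for 40 hr at 37 °C, then cellular ATP was read by CellTiter-Glo luminescence. Data were normalized to DMSO (basal) and 100 uM tamoxifen (100% inhibition), and AC50 came from Hill fits.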
# [2] = Cell Viability - N2a (AID 540); settings: N2a mouse neuroblastoma cell viability; activity change, negative = cytotoxicity: at 92.2 µM (top of the series); also: nearly all actives have a fitted effect of over 45% in size; also: potency is read from the fitted curve at half-maximal effect
# Outline: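 Luminescent ATP signal (CellTiter-Glo, 20 min at room temperature) served as the viability read-out after N2a cells were treated with compounds for 40 hours at 37 °C. Concentration-response data were fitted to the Hill equation for AC50.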
# [3] = Cell Viability - SH-SY5Y (AID 544); settings: SH-SY5Y neuroblastoma cell viability; viability change, negative = cytotoxic: at 92.2 µM (top of the series); also: nearly all actives have a fitted effect of over 55% in size; also: potency is read from the fitted curve at half-maximal effect
# Outline: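 Luminescent ATP read-out (CellTiter-Glo) measures loss of viable SH-SY5Y neuroblastoma cells after 40 hr compound exposure at 37 °C. AC50 values derive from standard Hill modelling of qHTS concentration-response data.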
# [4] = Cellular Toxicity (caspase-3) Mesangial (AID 660); settings: mesangial cells, normalized: DMSO 0%, 100 µM tamoxifen 100%; series mostly up to 91.7 µM;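 also: combined caspase 3 and 7 activity read by Caspase-Glo luminescence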
# Outline: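 Mesangial cells, 1000/well, 5 h settle at 37 °C; compound 16 h, 37 °C; Caspase-Glo 3/7 reagent 20 min RT; luminescence. Norm.: DMSO = 0%, tamoxifen 100 uM = 100%. AC50, Hill fit.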
# [5] = Cellular Toxicity (caspase-3) H-4-II-E (AID 663); settings: H-4-II-E rat hepatoma; Potency: caspase-3 activation; series mostly up to 92.2 µM; also: potency is read from the fitted curve at half-maximal effect;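 as to caspase-3 activation: cells exposed to compound for 16 hr before readout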
# Outline: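 Rat hepatoma H-4-II-E cells (1500/well) plated 5 hr, then exposed to compound titrations for 16 hr at 37 °C. Caspase-Glo 3/7 luminescence read after 20 min at RT; data normalized to DMSO and 100 uM tamoxifen, AC50 from Hill fits.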
# [6] = Cellular Toxicity (caspase-3) NIH 3T3 (AID 666); settings: NIH 3T3 caspase-3 activation, apoptosis/toxicity; series mostly up to 92.2 µM;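 also: caspase signal read after 16 h compound exposure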
# Outline: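 Luminescence from aminoluciferin released by caspase-3/7 cleavage of a peptide substrate served as read-out. Mouse fibroblast NIH 3T3 cells were exposed to compounds over a concentration range for 16 hours, and AC50 values came from standard Hill modelling.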
# [7] = Cell Viability - LYMP2-001 (AID 921); settings: LYMP2-001 lymphoblastoid cell viability; series mostly up to 92.2 µM;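 also: cells exposed to compound for 24 h at 37 °C; nearly all actives have a fitted effect of over 70% in size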
# Outline: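 CellTiter-Glo luminescence (intracellular ATP) after 24 hr compound exposure at 37 C, 2500 lymphoblastoid cells/well in complete medium. AC50 fitted with standard Hill equation; tetraoctylammonium bromide positive control.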
# [8] = MultiTox-Fluor Cytotoxicity Assay - LYMP1-002 - Dead Cells (AID 960); settings: LYMP1-002 lymphoblastoid cells, dead-cell protease fluorescence; series mostly up to 46.1 µM; also: nearly all actives have a fitted effect of over 60% in size
# Outline: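 LYMP1-002 cells 2500/well; 5 hr 37 C pre-incubation; compound 16 hr 37 C; MultiTox-Fluor reagent 60 min RT; dead-cell fluor Ex/Em 485/520. Norm. to DMSO (0%) vs 15 uM tetraoctylammonium bromide (100%); Hill AC50.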
# [9] = qHTS assay for small molecule agonists of retinoid X receptor alpha signaling (AID 588544; calls by dose curve); settings: HEK293T RXRa-UAS-bla, beta-lactamase reporter, 18 h; 530 nm emission
# [10] = molecular target: Retinoic acid receptor RXR-alpha (Homo sapiens) (UniProt P19793); assay: as above; settings: HEK293T RXRa-UAS-bla, beta-lactamase reporter, 18 h; series mostly up to 76.7 µM
# Retinoic acid receptor RXR-alpha (Homo sapiens), sequence (P19793 whole entry, looked up): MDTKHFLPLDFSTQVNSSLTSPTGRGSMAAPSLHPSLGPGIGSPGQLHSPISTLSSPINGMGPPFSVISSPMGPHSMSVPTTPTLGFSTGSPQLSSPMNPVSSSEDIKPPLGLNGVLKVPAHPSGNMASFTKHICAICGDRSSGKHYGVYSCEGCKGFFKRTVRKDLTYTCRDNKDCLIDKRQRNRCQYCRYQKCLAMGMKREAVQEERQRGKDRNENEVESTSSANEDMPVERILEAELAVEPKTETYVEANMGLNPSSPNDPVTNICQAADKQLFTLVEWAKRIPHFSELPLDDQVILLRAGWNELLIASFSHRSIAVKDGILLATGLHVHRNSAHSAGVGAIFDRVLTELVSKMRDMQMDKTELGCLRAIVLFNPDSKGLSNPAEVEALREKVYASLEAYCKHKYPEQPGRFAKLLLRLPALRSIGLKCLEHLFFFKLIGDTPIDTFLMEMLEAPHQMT
# [11] = molecular target: Thyroid hormone receptor beta (Homo sapiens) (UniProt P10828); assay: qHTS assay for small molecule antagonists of thyroid hormone receptor beta signaling (AID 588547; active = well fitted inhibition curve with a large enough effect in the signal ratio, with a control signal flat, not every such curve was filed as active; the % refers to the signal ratio;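 also: cells stimulated with 0.4 nM T3 agonist during compound exposure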); settings: TR-UAS-bla HEK293, beta-lactamase ratio, antagonist mode, 18 h
# Thyroid hormone receptor beta (Homo sapiens), sequence (P10828 whole entry, looked up): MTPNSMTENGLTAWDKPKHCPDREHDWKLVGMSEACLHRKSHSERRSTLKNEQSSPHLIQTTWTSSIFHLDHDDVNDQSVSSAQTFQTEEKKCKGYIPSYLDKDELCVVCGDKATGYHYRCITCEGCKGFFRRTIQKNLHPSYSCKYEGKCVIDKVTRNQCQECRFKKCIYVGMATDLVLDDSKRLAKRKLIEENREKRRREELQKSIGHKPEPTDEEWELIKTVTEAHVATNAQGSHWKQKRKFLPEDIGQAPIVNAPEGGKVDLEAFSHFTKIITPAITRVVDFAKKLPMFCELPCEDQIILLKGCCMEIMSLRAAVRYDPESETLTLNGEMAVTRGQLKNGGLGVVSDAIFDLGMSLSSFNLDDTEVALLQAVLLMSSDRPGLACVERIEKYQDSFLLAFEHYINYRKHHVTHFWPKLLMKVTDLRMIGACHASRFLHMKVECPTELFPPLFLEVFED
# Outline: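 TR-UAS-bla GripTite HEK293 cells in 2% charcoal/dextran FBS medium; compounds 0.59 nM to 92 uM with T3 at 0.4nM final, 18 h at 37 C. Beta-lactamase read by CCF4 fluorescence (460/530 nm); Hill fits gave IC50 and efficacy.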
# [12] = qHTS assay for small molecule disruptors of the mitochondrial membrane potential - 1 hr assay (AID 651754; calls by dose curve; also: nearly all actives have a fitted effect of over 35% in size; also: potency is read from the fitted curve at half-maximal effect); settings: series mostly up to 92.2 µM
# Outline: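 HepG2, 2,000 cells/well, overnight attachment; cpd or DMSO 1 hr, 37C/5% CO2; Mito-MPS dye 30 min, 37C; fluorescence monomer (490/535) and aggregate (540/590).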
# [13] = qHTS assay for small molecule disruptors of the mitochondrial membrane potential - 5 hr assay (AID 651755; calls by dose curve; also: nearly all actives have a fitted effect of over 40% in size; also: potency is read from the fitted curve at half-maximal effect); settings: JC-1-type ratio dye; series mostly up to 92.2 µM
# Outline: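 HepG2 cells (2,000/well), attached overnight, exposed to compound 5 hr at 37C, then Mito-MPS dye 30 min. Fluorescence read for monomers (490/535 nm) and aggregates (540/590 nm).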
# [14] = molecular target: Nuclear receptor ROR-gamma (Homo sapiens) (UniProt P51449); assay: qHTS assay for small molecule antagonists of the retinoid-related orphan receptor gamma (ROR-gamma) signaling pathway (AID 651802); settings: ROR-gamma antagonist cell reporter assay; series mostly up to 92.2 µM;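 also: CHO cells with doxycycline-induced ROR-gamma expression; luciferase reporter luminescence driven by ROR response element; nearly all actives have a fitted effect of over 60% in size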
# Nuclear receptor ROR-gamma (Homo sapiens), sequence (P51449 whole entry, looked up): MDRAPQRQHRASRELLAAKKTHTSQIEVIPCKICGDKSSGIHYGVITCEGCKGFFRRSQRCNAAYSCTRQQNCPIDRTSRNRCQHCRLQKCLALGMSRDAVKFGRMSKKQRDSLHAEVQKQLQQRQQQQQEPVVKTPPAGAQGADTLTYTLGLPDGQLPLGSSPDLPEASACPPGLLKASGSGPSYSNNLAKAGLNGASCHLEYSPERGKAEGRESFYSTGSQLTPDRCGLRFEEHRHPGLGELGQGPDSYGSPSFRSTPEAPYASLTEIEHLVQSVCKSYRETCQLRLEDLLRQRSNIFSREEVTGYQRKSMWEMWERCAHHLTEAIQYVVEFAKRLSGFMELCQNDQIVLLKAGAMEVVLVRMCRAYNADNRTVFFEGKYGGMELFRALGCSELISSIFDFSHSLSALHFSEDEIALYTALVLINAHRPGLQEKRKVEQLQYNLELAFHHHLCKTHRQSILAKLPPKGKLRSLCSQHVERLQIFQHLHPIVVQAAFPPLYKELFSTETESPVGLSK
# Outline: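 CHO, TET-inducible ROR + RORE-LUC reporter, 1536-well qHTS. Compound pinned, doxycycline added, 16hr 37C/5% CO2. ONE-Glo, 30 min RT, luminescence; signal drop scored as antagonism.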
# [15] = qHTS assay for small molecule agonists of the antioxidant response element (ARE) signaling pathway measured by Nrf2-dependant transcriptional activity - cell viability counter screen (AID 720653; active = well fitted curve in the direction sought with a large enough effect in the repeat runs; an effect the other way counts as inactive or inconclusive); settings: ARE-bla HepG2 viability, CellTiter-Glo ATP luminescence, 16 h; stronger effect = lower value
# Outline: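 ARE-bla HepG2 cells treated with compounds for 16 h at 37C; this counter screen measures viability as intracellular ATP by CellTiter-Glo luminescence after 30 min at room temperature.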
# [16] = qHTS assay for cell viability of HEK293 cells (AID 743288); settings: ATP luminescence (CellTiter-Glo), 18 h, stronger effect = lower value; also: nearly all actives have a fitted effect of over 50% in size
# Outline: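 Environmental chemicals tested in qHTS format against parental HEK293 cells; 18 h treatment, 37 C; read-out ATP luminescence (CellTiter-Glo), 30 min RT development.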
# [17] = Cellular Toxicity (caspase-3) SHSY5Y (AID 657); settings: SH-SY5Y caspase-3 activation, DMSO zero, 10 µM staurosporine = 100%; series mostly up to 91.7 µM
# Outline: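 Luminescent caspase-3/7 readout (aminoluciferin release) in SH-SY5Y cells after 16 h compound exposure in complete medium. Activity scaled between DMSO basal and 10 uM staurosporine as 100%; concentration-response fitted to Hill equation for AC50.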
# [18] = Cell Viability - LYMP2-009 (AID 968); settings: LYMP2-009 lymphoblastoid cell viability; series mostly up to 92.2 µM;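 also: cells exposed to compound for 24 h at 37 °C; nearly all actives have a fitted effect of over 55% in size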; also: potency is read from the fitted curve at half-maximal effect
# [19] = Cell Viability - LYMP2-006 (AID 978); settings: LYMP2-006 lymphoblastoid cell viability, qHTS; series mostly up to 92.2 µM;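 also: cells exposed to compound for 24 hours; nearly all actives have a fitted effect of over 60% in size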; also: potency is read from the fitted curve at half-maximal effect
# Outline: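 qHTS, 1536-well; 2500 cells/well, 5 hr 37 C; cpd 24 hr 37 C; CellTiter-Glo 30 min RT; luminescence. Tetraoctylammonium bromide pos. ctrl. AC50 via Hill eqn.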
# [20] = molecular target: Vitamin D3 receptor (Homo sapiens) (UniProt P11473); assay: qHTS assay for small molecule antagonists of vitamin D receptor signaling (AID 588541; calls by dose curve;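 also: receptor activated by calcitriol during compound treatment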); settings: HEK293T VDR-UAS-bla, beta-lactamase ratio, antagonist mode; series mostly up to 76.7 µM
# Vitamin D3 receptor (Homo sapiens), sequence (P11473 whole entry, looked up): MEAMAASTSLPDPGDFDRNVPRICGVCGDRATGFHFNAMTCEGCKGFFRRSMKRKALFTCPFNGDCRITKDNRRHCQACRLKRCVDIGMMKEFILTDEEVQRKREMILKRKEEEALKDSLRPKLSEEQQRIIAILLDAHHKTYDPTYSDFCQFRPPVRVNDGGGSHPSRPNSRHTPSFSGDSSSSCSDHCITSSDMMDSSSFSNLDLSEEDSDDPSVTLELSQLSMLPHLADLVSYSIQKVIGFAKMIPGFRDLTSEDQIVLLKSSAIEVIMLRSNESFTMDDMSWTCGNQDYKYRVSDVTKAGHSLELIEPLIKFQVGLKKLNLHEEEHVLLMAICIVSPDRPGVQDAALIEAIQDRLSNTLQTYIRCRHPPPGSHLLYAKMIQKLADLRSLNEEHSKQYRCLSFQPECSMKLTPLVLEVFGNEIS
# Outline: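 VDR-UAS-bla HEK293T cells in 2% charcoal-stripped FBS were stimulated with 1-alpha,25-dihydroxyvitamin D3 (3 nM final) plus compound for 16 h at 37 C. The beta-lactamase CCF4 readout was normalized to 50 nM agonist and DMSO, and Hill fits gave IC50.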
SMILES,Potency [1],Potency [2],Potency [3],outcome [4],Potency [5],Potency [6],Potency [7],Potency [8],max response [9],outcome [10],activity change % (negative = inhibition) [11],Potency [12],Potency [13],Potency [14],max response [15],max response [16],outcome [17],Potency [18],Potency [19],outcome [20]
O=[N+]([O-])c1ccccc1O,> 92 µM (inactive),inactive,inactive,inactive,inactive,inactive,inactive,inactive,-4.21%,inactive,-16.2% (inactive),inactive,inactive,inactive,5.01% (inactive),0.38% (inactive),,,,
O=S(=O)(O)F,> 92 µM (inactive),inactive,inactive,inactive,inactive,,,inactive,-13.3%,inactive,10% (inactive),inactive,inactive,,-6.55% (inactive),-2.74% (inactive),inactive,inactive,inactive,inactive
COC(=O)Nc1nc2ccccc2[nH]1,> 92 µM (inactive),inactive,7.94 µM (active),inactive,inactive,inactive,,,,,-22.5% (inactive) and -22.8% (inactive),inactive,inactive,inactive,0.0482% (inactive) and -1.74% (inactive),-9.84% (inactive) and -19.2% (inactive),,inactive,inactive,inactive
ClC(Cl)(Cl)C(Cl)(Cl)Cl,> 92 µM (inactive),inactive,inactive,inactive,inactive,inactive,,inactive,0.0695%,inactive,3.45% (inactive),inactive,inactive,inactive,-0.289% (inactive),,inactive,inactive,,inactive
c1ccc(Nc2ccc(Nc3ccccc3)cc2)cc1,> 92 µM (inactive),15.8 µM (active),,inactive,inactive,inactive,,,0.613%,inactive,,42.2 µM (active),59.6 µM (active),inactive,-13.9% (inactive),-19.5% (inactive),,inactive,inactive,inactive
COc1ccc(C=O)cc1,> 92 µM (inactive),inactive,inactive,inactive,inactive,inactive,inactive,inactive,-0.469%,inactive,19.4% (inactive),,,inactive,7.96% (inactive),-1.3% (inactive),inactive,inactive,inactive,inactive
CCCCOC(C)=O,> 92 µM (inactive),inactive,inactive,inactive,inactive,,inactive,inactive,6.81%,inactive,1.15% (inactive),inactive,inactive,inactive,10.3% (inactive),-4.32% (inactive),inactive,inactive,inactive,
CC(C#N)CCC#N (configuration not stated),> 92 µM (inactive),inactive,inactive,inactive,inactive,inactive,inactive,inactive,-11.4%,inactive,9.23% (inactive),,,inactive,,-7.04% (inactive),inactive,inactive,inactive,inactive
ClCC(Cl)CCl,> 92 µM (inactive),inactive,inactive,inactive,inactive,inactive,inactive,inactive,-14.4% and -17.5%,inactive,0.0158% (inactive) and 2.43% (inactive),inactive,inactive,inactive,3.4% (inactive) and -4.41% (inactive),,inactive,inactive,,inactive
Nc1ccccc1-c1ccccc1,> 92 µM (inactive),inactive,inactive,inactive,inactive,inactive,inactive,inactive,14.6%,inactive,,,,inactive,-2.88% (inactive),3.8% (inactive),inactive,inactive,inactive,inactive
CCCCC(=O)Cl,> 92 µM (inactive),inactive,inactive,inactive,inactive,inactive,inactive,inactive,-18.9%,inactive,,inactive,inactive,inactive,2.67% (inactive),5.94% (inactive),,inactive,inactive,inactive
CCCCCCCCCCCOC(=O)c1ccccc1C(=O)OCCCCCCCCCCC,> 92 µM (inactive),inactive,inactive,inactive,,inactive,inactive,inactive,-1.51%,inactive,,inactive,inactive,inactive,,3% (inactive),inactive,inactive,inactive,inactive
Nc1ccc(Cc2ccc(N)c(Cl)c2)cc1Cl,> 92 µM (inactive),,inactive,inactive,inactive,inactive,inactive,,,,,inactive,inactive,,-8.13% (inactive),-12.3% (inactive),inactive,inactive,inactive,inactive
O=[N+]([O-])/C=C/c1ccccc1,,,12.6 µM (active),inactive,6.31 µM (active),,,inactive,-4.59%,inactive,-15.9% (inactive),inactive,inactive,inactive,-1.14% (inactive),-10.7% (inactive),,50.1 µM (active),39.8 µM (active),inactive
